In the supplement of paper PMC6555819:

system: VDR:RXRa (NR concentration 270 nM, RXRa partner concentration 90 nM); assay: PBM binding z-score (relative to random genomic background probes); higher = stronger binding; sequences stand for … in GC…GCGATTGACAGCGTAGAATGAAGG
Protocol: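 Protein-binding microarray (Agilent 4x180K custom design, double-stranded 60-nt probes: 5' GC cap, 34-nt variable region, 24-nt constant primer region; full probe sequence given). Purified or IVT nuclear receptor:RXRα heterodimers (3:1 NR:RXRα, mostly 270:90 nM) or homodimers were incubated for 1 h in PBS with 2% milk and no ligand, then detected with Alexa488 antibodies. Fluorescence from o1-orientation probes (~5 replicates averaged) was converted to z-scores against 500 random hg19 background probes. Variable regions are seed direct-repeat (DR0–DR5) sites, all their single-nucleotide variants and half-site ablations.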

Sequence | PBM binding z-score
TCTAGTTGGTCAAAGGTCACACAGTCGAAATGCG | 5.68
TATAGTTGGTCACGGAGGTCACACACGACGGGTA | 5.81
ATATGTAGGTTAGCGGGTCATTCAGTTTGCGCAT | 4.74
GCGACTGGGGCATCAGCAGGTTACCGTAACTTAA | -0.147
AGAATGAGGTTACCAAAGATCAGGGAAACGCTTG | 1.37
CCTACTGAGCCATCAGGTCATTGATATCAACGTT | 2.15
ATCGCTAGGTAAGACTCAGTTCAGTGAAGAACGC | -0.0263
ACTAGCAGCCCAAGGGTCACTCAAGATTAGTCCG | 2.6
GCTTGCAGATCAAGGTTAAGAAAGACTAAGCTAA | -0.0251
AGTCAAAGTTCATCTAGGAAACGTAAGATATGCT | 4.66
CCGACTGCGGCAGAAAGGTTACCATACCATCCGG | 0.485
ATATCTAGGTAACCAAGTTCAGTGAATGCCGAAC | 3.97
TCTCGGAGGACACGAAGGTTAGAGCTTTCCAGAG | 0.237
TCTAGCAGGCCAGAGGGTCACTCTAGAGGTACGG | 0.978
CCTACTGGGCCAAGGTCATTGTTCAGTCAAAGCA | 3.15
TCTTGTATATCAATAGAGGTTAAGAAAGTGCGCT | 2.14
ATATGTAGGCTAGCTGGGGTCATTCAGACTAGGC | 4.77
TCTCGGAGGACACGAAAGGTCAGACCTCGACATC | 3.52
TCTTGTAGATCAGCAAGTTAAGAAAGCTGGCCAA | 0.28
CGAACTAGGTCACGAAAGGTCAAAGTCGAATGAC | 6.89

Sequence | PBM binding z-score
CCGACTGGGCCAAGGTTACCATAACGCACAGCCA | -0.185
GCAGACAGGTGAAAAGCAGGTAACTCAGGGTGGC | -0.329
CCGACTGGGGCAAGGTTACCATAACGCACAGCCA | 0.0411
TCTATTAGTTGAAAGGCAACCGACGAGTCCGTTT | 0.899
CGTCAAAGTTCAACTAAGGTAACGTCAAGCACGC | 4.83
CATGCTAGGTCAATGGTCAGCTAAAGCAGCTCGC | 1.06
TGAATGAGGTTATAAGATCAGGAAACGTTGCAAA | 1.01
CAAACTAGGTCTCGAAAGGTCAAAGTCGAATGAC | 4.71
TTACCGAGGTGAGCTGAGGTCGTTGATCCAACTC | 4.51
TCTATTTGTTGAAGGGCAACCGACGAGTCCGTTT | 1.19
ACAGACAGGTGATGAAGGTAACTCAGGCTATCAT | 0.0426
GCTATTAGCTGAAAGGGCAACCGAATGATTCTCG | -0.0457
GCAGTCAGGTGAAACGCAGGTAACTCAGGGTGGC | -0.464
TCATATAGGTAAACAGGTGAAAATCCGTAAGTTA | 1.39
CTCGAAAGGTCGGTTCAGGTGAGTATACGGATAA | 2.71
CCTACTTGGTCAAGGTCACACACGCTATAGGTAC | 3.97
GCATATAGGTAATACAATGTGAAAGTCCGATTGT | -0.0597
GCTTACGGGTCAAATGTTATAGCATGAATAGAAT | 3.64
CAGCCTAGGTCAGGGCCTGTATAGGAGGAACGTT | -0.0829
TCATAAAGGTAAAGGTGAAAGTCGAACGATATGA | 0.948
